Reference: PubChem BioAssay (Tox21)
Inconclusive results are not listed. A number with no mark means an inactive call. Active and inactive are the calls of the source. Calls follow the shape of the dose curve; as a rule, active = well fitted cell-killing curve with a large enough effect in the repeat runs; inconclusive = weak or mixed curves; inactive = flat fitted curve, though single readings scatter.

test: qHTS assay to identify small molecule antagonists of the estrogen receptor beta (ER-beta) signaling pathway - cell viability counter screen (AID 1259382); conditions: ER-beta-UAS-bla HEK293T viability, CellTiter-Glo luminescence, 16 h; series mostly up to 92.4 µM; activity change, negative = cytotoxicity: at the top concentration; also: nearly all actives have a fitted effect of over 55% in size
Text: U.S. Tox21 Program National Center for Advancing Translational Sciences [NCATS] NIH Chemical Genomics Center [NCGC] U.S. Environmental Protection Agency [EPA] National Institutes of Environmental Health Sciences [NIEHS] National Toxicology Program [NTP] U.S. Food and Drug Administration [FDA] Tox21 Assay Overview: Estrogen receptor (ER), a nuclear hormone receptor, plays an important role in development, metabolic homeostasis and reproduction. Two subtypes of ER, ER-alpha and ER-beta, have similar expression patterns with some uniqueness in both types. Endocrine disrupting chemicals (EDCs) and their interactions with steroid hormone receptors like ER causes disruption of normal endocrine function. To identify the compounds that inhibit ER signaling, an ER-beta-UAS-bla GripTite cell line (Life Technologies, Madison, WI, USA) containing a beta-lactamase reporter gene under the control of an UAS response element was used to screen Tox21 10K compound library. The cytotoxicity of the Tox21 compound library against the ER-beta-bla cell line was tested in parallel by measuring the cell viability using CellTiter-Glo assay in the same wells.
Tox21 Assay Protocol Summary: ER-beta-UAS-bla HEK293T cells were dispensed at 2,000 cells/4 uL of assay medium containing 2% charcoal stripped FBS per well into black wall/clear-bottom 1536-well plates using a Multidrop Combi (ThermoFisher Scientific, Waltham, MA) dispenser. After the assay plates were incubated at a 37C and 5% CO2 for 6 hr, 23 nL of compounds dissolved in DMSO, positive controls or DMSO only was transferred to the assay plate by a Pintool station (Kalypsys, San Diego, CA), followed by addition of 1 uL (1nM as final concentration) of 17-beta-estradiol (E2) in assay medium using a Flying Reagent Dispenser (FRD, Aurora Discovery, San Diego, CA). The plates were incubated at 37C and 5% CO2 for 16 hr. Then 1 uL of LiveBLAzer B/G FRET substrate was added using a Flying Reagent Dispenser, the plates were incubated at room temperature for 2 hours, and fluorescence intensity was measured by an Envision plate reader (PerkinElmer, Shelton, CT). For cell viability readout that measures cytotoxicity, 4 uL/well of CellTiter-Glo reagent was added into the assay plates using a FRD. After 30 min incubation at room temperature, the luminescence intensity in the plates was measured using a ViewLux (PerkinElmer) plate reader.
% is scaled to controls: 0 for no effect and ±100 for the full control effect; potency is read from the fitted curve at half-maximal effect.

**Q.** With `CC(=O)[C@@]1(O)CC[C@H]2[C@@H]3C[C@H](C)C4=CC(=O)CC[C@]4(C)[C@H]3CC[C@@]21C` as the compound, how does the “activity change, negative = cytotoxicity” value read?
**A.** The value was 1.61% [at 42.5 µM].

**Q.** Which “activity change, negative = cytotoxicity” value does the source give for `N=C(N=C(N)N)N1CCOCC1` here?
**A.** The value was 6.35% [at 42.5 µM].

**Q.** For `O=c1[nH]cnc2ccccc12`, which “activity change, negative = cytotoxicity” value is on record?
**A.** The value was -4.17%.

**Q.** Which “activity change, negative = cytotoxicity” value does the source give for `COCCCCCCCCOCCC[Si](C)(O[Si](C)(C)C)O[Si](C)(C)C` here?
**A.** Its value is -10.4%.

**Q.** For `CC(C)(C)c1cc(CO)cc(C(C)(C)C)c1O`, which “activity change, negative = cytotoxicity” value is on record?
**A.** The value was -5.95%.

**Q.** For `CC(C)c1ccc2c(C(C)C)cc(C(C)C)c(S(=O)(=O)O)c2c1`, which “activity change, negative = cytotoxicity” value is on record?
**A.** The value was -16.1%.

**Q.** Which “activity change, negative = cytotoxicity” value does the source give for `Cc1ccc(C(C)c2ccc(C)c(C)c2)cc1C` here?
**A.** Its value is 1.38%.

**Q.** With `CC(=O)/C=C/C1C(C)=CCCC1(C)C` (stereo not given) as the compound, how does the “activity change, negative = cytotoxicity” value read?
**A.** Its value is 0.433%.

**Q.** Which “activity change, negative = cytotoxicity” value does the source give for `N#CCc1cccc(C(F)(F)F)c1` here?
**A.** Its value is 0.846%.

**Q.** Which “activity change, negative = cytotoxicity” value does the source give for `C=CCCCCCC` here?
**A.** Its value is -0.285%.

**Q.** For `CCCCOC(=O)c1ccccc1C(=O)OCC(CC)CCCC` (stereo not given), which “activity change, negative = cytotoxicity” value is on record?
**A.** Its value is 7.65%.

**Q.** With `Cc1ccccc1N=Nc1ccc(N=Nc2c(O)ccc3ccccc23)c(C)c1` as the compound, how does the “activity change, negative = cytotoxicity” value read?
**A.** The value was 1.91% [at 42.5 µM].

**Q.** With `CCCCOC(=O)/C=C\C(=O)OCCCC` as the compound, how does the “activity change, negative = cytotoxicity” value read?
**A.** The value was -10.1%.

**Q.** For `CN(C)CC[C@@H](c1ccc(Br)cc1)c1ccccn1`, which “activity change, negative = cytotoxicity” value is on record?
**A.** Its value is -7.25% [at 42.5 µM].

**Q.** Which “activity change, negative = cytotoxicity” value does the source give for `OC(CCN1CCCCC1)(c1ccccc1)C1CCCCC1` (stereo not given) here?
**A.** Its value is -12.1% [at 42.5 µM].

**Q.** For `O=C(O)C1CCC(C(=O)O)CC1` (stereo not given), which “activity change, negative = cytotoxicity” value is on record?
**A.** Its value is -0.639%.

**Q.** With `CC1(C)CCC(C)(C)c2cc(NC(=O)c3ccc(C(=O)O)cc3)ccc21` as the compound, how does the “activity change, negative = cytotoxicity” value read?
**A.** The value was 0.101% [at 42.5 µM].

**Q.** For `CNS(=O)(=O)Cc1ccc2[nH]cc(CCN(C)C)c2c1`, which “activity change, negative = cytotoxicity” value is on record?
**A.** Its value is 9.58% [at 42.5 µM].

**Q.** Which Potency does the source give for `CN1CCC(=C2c3ccccc3C=Cc3ccccc32)CC1` here?
**A.** The Potency was 21.1 µM (active).

**Q.** Which “activity change, negative = cytotoxicity” value does the source give for `NC1CCN(c2nc3c(cc2F)c(=O)c(C(=O)O)cn3-c2ccc(F)cc2F)C1` (stereo not given) here?
**A.** Its value is -8.68% [at 42.5 µM].

**Q.** With `CCOC(=O)CC(C)C` as the compound, how does the “activity change, negative = cytotoxicity” value read?
**A.** Its value is 4.31%.

**Q.** With `NCc1ccccc1` as the compound, how does the “activity change, negative = cytotoxicity” value read?
**A.** Its value is -1.3%.

**Q.** With `CN(C)CCCOc1nn(Cc2ccccc2)c2ccccc12` as the compound, how does the “activity change, negative = cytotoxicity” value read?
**A.** The value was -12.3% [at 42.5 µM].

**Q.** For `SC1CCCC1`, which “activity change, negative = cytotoxicity” value is on record?
**A.** The value was -0.387%.

**Q.** For `CN(C)CCCNCCCN`, which “activity change, negative = cytotoxicity” value is on record?
**A.** Its value is -7.2%.

**Q.** Which “activity change, negative = cytotoxicity” value does the source give for `O=[N+]([O-])c1cccc(Cl)c1Cl` here?
**A.** Its value is 0.918%.

**Q.** Which “activity change, negative = cytotoxicity” value does the source give for `CCCCCCCCCC(=O)OCC` here?
**A.** The value was 8.08%.

**Q.** With `Cn1c(N)nc2nc[nH]c2c1=O` as the compound, how does the “activity change, negative = cytotoxicity” value read?
**A.** The value was -7.93%.

**Q.** Which “activity change, negative = cytotoxicity” value does the source give for `O=C(Cl)c1ccc([N+](=O)[O-])cc1` here?
**A.** The value was 0.83%.

**Q.** For `O=C1[C@H](CC[C@H](O)c2ccc(F)cc2)[C@@H](c2ccc(O)cc2)N1c1ccc(F)cc1`, which “activity change, negative = cytotoxicity” value is on record?
**A.** Its value is -4.85% [at 42.5 µM].

**Q.** Which “activity change, negative = cytotoxicity” value does the source give for `Cc1ccc(C(=O)C(C)CN2CCCCC2)cc1` (stereo not given) here?
**A.** Its value is -2.91% [at 42.5 µM].

**Q.** Which “activity change, negative = cytotoxicity” value does the source give for `c1ccc(-c2nc[nH]c2-c2ccccc2)cc1` here?
**A.** The value was -3.83% [at 42.5 µM].

**Q.** With `Cc1ccc(C)o1` as the compound, how does the “activity change, negative = cytotoxicity” value read?
**A.** Its value is -2.13%.

**Q.** With `O=C(C(=O)c1ccc(Br)cc1)c1ccc(Br)cc1` as the compound, how does the activity change, negative = cytotoxicity read?
**A.** Its activity change, negative = cytotoxicity is -2.64% [at 19 µM].

**Q.** Which “activity change, negative = cytotoxicity” value does the source give for `C=Cc1c(C)c2cc3[nH]c(cc4nc(cc5nc(cc1[nH]2)C(C)=C5CCC(=O)O)C(CCC(=O)O)=C4C)c(C)c3C=C` here?
**A.** The value was 1.84% [at 42.5 µM].

**Q.** Which “activity change, negative = cytotoxicity” value does the source give for `COc1ccc(OC)c(OC)c1` here?
**A.** Its value is 8.52%.

**Q.** Which “activity change, negative = cytotoxicity” value does the source give for `CC(C)NCC(O)c1cc(O)cc(O)c1` (stereo not given) here?
**A.** The value was 0.236% [at 42.5 µM].

**Q.** With `COc1ccc([C@@H]2Sc3ccccc3N(CCN(C)C)C(=O)[C@@H]2OC(C)=O)cc1` as the compound, how does the Potency read?
**A.** Its Potency is 21.1 µM (active).

**Q.** For `CCCCCCCCCCCCCCCC(=O)OC/C=C(C)/C=C/C=C(C)/C=C/C1=C(C)CCCC1(C)C`, which “activity change, negative = cytotoxicity” value is on record?
**A.** The value was -4.87%.

**Q.** For `O=C(CC(=O)c1ccccc1)c1ccccc1`, which “activity change, negative = cytotoxicity” value is on record?
**A.** The value was -9.02%.
